# Rows were chosen to be rich in hits. Some 9.2% of all compounds tested hit in one or more screens of this group.
# NPC1 promoter act: activates the NPC1 promoter; Huh7 NPC1 promoter luciferase reporter, 24 h; Potency, µM (titrated, usually from 9.22 µM), without a hit: at the highest dose activation, most hits filed as activators; actives 2.4% (n = 320,000); AID 485313; note: % of control where 0% means no effect; nearly all actives have a fitted effect of over 60% in size
#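 Huh7 cells stably carrying NPC1 promoter–luciferase, plated in Opti-MEM with 10% FBS for 2 h, were exposed to compound in DMSO for 24 h at 37 °C; luciferase reagent was added for 10 min and luminescence read.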
# SMN2 splice enh: enhancers of SMN2 splice variant expression; HEK293 SMN2-luciferase splicing reporter, luminescence, 30-36 h; Potency, µM (series often up to 46.1 µM), without a hit: top-dose activity change, positive = activation, usual class: activators; actives 2.8% (n = 210,000); note: % of control where 0% means no effect; nearly all actives have a fitted effect of over 55% in size
#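 HEK293 cells carry an SMN2 minigene-luciferase reporter in which exon 7 inclusion puts luciferase in frame. Cells were seeded at 2000 cells/well, attached for 10-12 hours, then exposed to compounds for 30-36 hours at 37C before ONE-Glo luminescence.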
# Rab9 prom act: activators of Rab9 promoter; Huh7 Rab9 promoter-luciferase reporter, luminescence, 24 h; Potency, µM (doses to about 9.22 µM), for inactives: at the highest dose activation, negative = inhibition, usual class: activators; actives 2.8% (n = 320,000); AID 485297; note: % of control where 0% means no effect; nearly all actives have a fitted effect of over 60% in size
#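 Cells were plated at 1500 per well in reduced-serum medium with 10% FBS and left 2 h. Compound in DMSO was then added for 24 h at 37 °C. Reporter signal was read by luminescence after 10 min with luciferase detection reagent.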
# FLuc modulator: firefly luciferase modulation, counter-screen for miR-21 project. P08659. AID 588342. Potency, µM (doses to about 57.5 µM), without a hit: top-dose activity change, negative = inhibition, most hits filed as inhibitors. actives 6.9% (n = 360,000). purified FLuc, Km substrates, luminescence inhibition;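 note: plate controls were vehicle for no effect and reference inhibitor for full effect; nearly all actives have a fitted effect of over 55% in size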
# Target sequence (P08659 whole entry, looked up): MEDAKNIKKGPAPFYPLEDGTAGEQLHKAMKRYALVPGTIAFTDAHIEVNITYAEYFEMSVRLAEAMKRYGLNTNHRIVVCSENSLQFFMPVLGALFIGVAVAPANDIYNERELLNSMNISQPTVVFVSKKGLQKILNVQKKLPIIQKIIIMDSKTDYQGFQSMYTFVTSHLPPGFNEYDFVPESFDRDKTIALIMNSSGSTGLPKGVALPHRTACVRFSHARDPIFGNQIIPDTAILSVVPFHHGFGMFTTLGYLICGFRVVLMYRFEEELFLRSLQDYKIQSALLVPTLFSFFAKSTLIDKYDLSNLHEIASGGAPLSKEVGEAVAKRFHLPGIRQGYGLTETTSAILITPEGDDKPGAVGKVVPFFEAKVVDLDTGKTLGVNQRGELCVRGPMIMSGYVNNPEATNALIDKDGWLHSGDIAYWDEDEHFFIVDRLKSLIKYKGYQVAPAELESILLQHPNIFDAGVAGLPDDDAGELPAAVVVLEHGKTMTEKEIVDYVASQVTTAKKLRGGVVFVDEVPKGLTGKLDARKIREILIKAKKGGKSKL
#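 Biochemical qHTS of compounds, final roughly 60 µM downward over six points, against 10 nM purified firefly luciferase using Km concentrations of substrates (10 uM D-luciferin, 10 uM ATP) in Tris acetate pH 7.5 buffer; luminescence output.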
# ELG1 repair inh: blocks ELG1-dependent DNA repair in HEK293T cells. AID 504467. Potency, µM (highest dose often 46.1 µM), for the others: at the top dose activity change, negative = inhibition, most hits filed as inhibitors. actives 2.3% (n = 330,000). HEK293T ELG1-luciferase reporter, luminescence, 16 h; DNA damage induced by 5-fluorouridine; note: % is set by controls: 0 for no effect and ±100 for the full control effect; nearly all actives have a fitted effect of over 55% in size
#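 Luminescence from the luciferase reporter, measured 30 min after ONE-Glo reagent at room temperature, was the read-out. Beforehand, 2,000 cells per well were exposed for 16 hr at 37 °C to 5-fluorouridine together with compound or vehicle.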
# ELG1 genotox: inducers of genotoxicity in HEK293T ELG1-luciferase cells; HEK293T ELG1-luciferase reporter, luminescence, 16 h; Potency, µM (series often up to 46 µM), for inactives: top-dose activity change, positive = activation, usual class: activators; actives 1.3% (n = 330,000); AID 504466; note: % of control where 0% means no effect; nearly all actives have a fitted effect of over 60% in size
#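 Reporter readout depends on ELG1 protein level, which increases with genetic stress. After 16 hr compound exposure at 37 °C, luciferase activity was quantified using ONE-Glo.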
# * marks the source's active call; other numbers are inactive results; ? = inconclusive; / = not tested or not shown; [ ] = dose if it differs, or a comment. Calls come from the whole dose curve; as a rule, active = well fitted curve in the direction sought with a large enough effect; inconclusive = small, poorly fitted or top-dose-only effect, or another doubt; inactive = no such curve, though single readings can be large; an effect the other way counts as inactive or inconclusive. Potency is the fitted concentration of half-maximal effect.
SMILES,NPC1 promoter act,SMN2 splice enh,Rab9 prom act,FLuc modulator,ELG1 repair inh,ELG1 genotox
Cc1ccc(NC(=O)COc2ccccc2)c(NC(=O)c2ccco2)c1,2.7%,/,-3.6%,3.6%,7.0%,-7.2%
CCC(C)OC(=O)/C(C#N)=C\c1ccc(-c2ccccc2Cl)o1 (configuration not stated),/,3.7%,/,?,/,/
Cc1nn(-c2ccc(Cl)c(Cl)c2)c(=O)c2ccccc12,25.7%,-4.3%,18.6%,-19.1%,?,3.7%
CSc1ccc(/C=N/n2c(C)cc(C)cc2=O)cc1,?,?,2.82µM*,15.1µM*,?,10.3µM*
CC1(C)CCC(=O)N2CC[C@H]3C[C@H](OC(=O)Nc4ccc5c(c4)OCO5)C[C@@H]1[C@H]32,3.98µM*,/,?,15.1µM*,?,-5.1%
COc1ccccc1N1CCN(CCCNC(=O)c2nnc(Cc3c(F)cccc3Cl)o2)CC1,/,-26.4%,/,1.6%,/,/
Cc1cccc(/C=N/NC(=O)c2cc(-c3cccnc3)nc3ccccc23)c1,-6.8%,15.1%,-1.0%,-2.7%,3.9%,-3.7%
COCCCn1c(SCC(=O)N2CC(=O)Nc3ccccc32)nnc1-c1ccoc1C,-2.6%,-13.4%,4.7%,0.5%,1.5%,-0.7%
CCc1ccc(C(=O)N/N=C/c2ccncc2)s1,17.7%,/,?,12µM*,?,?
Cc1ccc(C(=O)COC(=O)c2cccc(O)c2)s1,14.9%,/,3.6%,0.426µM*,26.3%,1.5%
Cc1ccc(N=Nc2[nH]c3ccccc3c2O)cc1,5.2%,12.6µM*,19.4%,?,?,?
O=C(c1sccc1-c1ccccc1)N1CCN(S(=O)(=O)c2ccccc2F)CC1,-1.9%,/,-4.3%,-1.7%,-12.8%,0.9%
Cc1cc(/C(N)=N/OC(=O)c2cccc(Cl)c2)no1,1.5%,/,15.4%,6.75µM*,?,?
O=C(COC(=O)Cc1ccccc1F)Nc1ccc2c(c1)OCCO2,0.8%,7.4%,-0.7%,16.9µM*,29.4%,-1.6%
C=CCc1ccc(OCC(O)COCC)c(OC)c1 (configuration not stated),?,12.6µM*,?,19µM*,?,18.4µM*
Cc1ccc(NC(=O)c2cnn(-c3ccccc3)c2C)cc1,0.316µM*,/,0.398µM*,1.07µM*,?,1.46µM*
CC(=O)Nc1cccc(NC(=O)Cc2nc(-c3ccccc3)sc2-c2ccc(C)cc2)c1,-3.2%,14.7%,8.2%,21.3µM*,-2.4%,3.0%
Cc1nc2ccccn2c(=O)c1NC(=O)c1ccccc1Cl,/,/,/,6.7%,/,/
Cc1nn(-c2ccccc2)c(Cl)c1/C=C1\C(=O)N(C)C(=S)N1C,-7.9%,9.1%,-1.8%,-2.6%,?,-0.5%
Fc1ccc(-c2onc3ccc(C4OCCO4)cc23)cc1,6.2%,-12.1%,5.8%,8.49µM*,-7.9%,-5.4%
CC(C)c1ccc(NC(=O)COC(=O)CSc2nnc(N)s2)cc1,-0.4%,2.0%,3.4%,15.1µM*,22.9%,-0.3%
N#Cc1c(N)nc(N)nc1Nc1ccc(Br)cc1,1.26µM*,/,1.41µM*,6.01µM*,?,9.2µM*
CCn1c(SCC(=O)c2ccc3c(c2)OCCO3)nnc1C(C)C,?,21.1%,?,?,18.0%,2.7%
Cc1nc(N2CCN(C(=O)c3cnccn3)CC2)c2c3c(sc2n1)CC(C(C)(C)C)CC3 (configuration not stated),?,/,-0.6%,-0.9%,13.9%,-0.6%
CC1=C(C)C(C)=C(C#N)C(=C(C#N)C#N)N1,-0.1%,/,6.5%,?,-5.6%,-0.6%
SMILES,NPC1 promoter act,SMN2 splice enh,Rab9 prom act,FLuc modulator,ELG1 repair inh,ELG1 genotox
Cc1ccc(NC(=O)c2nc(S(=O)(=O)Cc3ccc(F)cc3)ncc2Cl)cc1C,/,/,/,-1.2%,/,/
O=C(N/N=C/c1cccs1)c1c[nH]c2ccccc12,3.16µM*,11.2µM*,2.82µM*,6.01µM*,?,?
COC(C[C@H]1O[C@H]1[C@@H](O)[C@@H](C)OCc1ccccc1)OC,-0.9%,/,2.2%,0.9%,16.7%,3.9%
C=CCNC(=O)c1ccc(NC(=O)C2=CSCCO2)cc1,0.891µM*,/,0.794µM*,12µM*,?,?
COc1cccc2c1Oc1ncccc1N(C(=O)Nc1ccc(F)c(Cl)c1)C2,/,/,/,5.0%,/,/
CC(=O)Nc1ccc(-c2nnc(SCC(=O)Nc3ccc4c(c3)oc3ccccc34)n2C)cc1,?,-4.1%,?,1.2µM*,?,0.9%
COc1ccc(-c2cc(=O)c3c(O)c(OC)c(OC)c(OC)c3o2)cc1,/,17.7%,/,/,/,/
Cn1nc(C(=O)Nc2cccc(Cl)c2)cc1C(=O)Nc1cccc(Cl)c1,-3.7%,/,-1.5%,0.7%,-19.8%,4.8%
Cc1cccc(C(=O)Nc2cccc(NC(=O)c3ccccc3)c2)c1,9.5%,/,-3.0%,16.9µM*,-29.9%,-1.7%
O=C(N/N=C/c1ccccc1)c1[nH]ncc1Br,?,?,3.16µM*,10.7µM*,?,14.6µM*
COc1ccccc1-n1c(-c2ccccc2)c[n+]2c1CCc1ccccc1-2,-42.3%,-58.7%,-45.0%,1.6%,3.26µM*,-14.5%
COc1ccc(Oc2ncc3ncc(=O)n(C[C@H]4CCCO4)c3n2)cc1,/,-12.2%,/,/,/,/
O=C(NCCCN1CCOCC1)C(=O)NCC1OCCCN1S(=O)(=O)c1cc(F)ccc1F (configuration not stated),0.9%,/,0.8%,-0.5%,-1.2%,7.0%
CC(OC(=O)C1=COCCO1)C(=O)c1ccc(C(C)(C)C)cc1 (configuration not stated),0.0%,/,10.9%,8.8%,8.2%,1.0%
c1ccc2c(c1)oc1c(NCCCN3CCOCC3)ncnc12,-2.7%,6.9%,-1.4%,-4.2%,13.5%,11.9%
Cc1c(NC(=O)c2ccc(NC(=O)C3CC3)cc2)cccc1C(=O)O,-0.4%,/,7.0%,15.1µM*,-14.2%,-1.8%
O=C(OCCN1CCOCC1)c1ccc(Cl)cc1Cl,1.1%,/,-1.5%,23.9µM*,7.4%,9.2%
CC(=O)Nc1ccc(NC(=O)CSc2nc3c([nH]c4ccccc43)c(=O)n2-c2ccccc2F)cc1,-2.7%,/,1.8%,?,16.4µM*,0.2%
